Assay results taken from PubChem BioAssay (EPA / NIEHS).
Activity calls are given as the source filed them. How the source made its calls: active means hit-call score of the fitted dose curve at least 0.9, where 1 is the maximum; inactive means score below 0.9.

Experiments:
Conditions in all cases: mRNA level, 48 h; actives raise or lower the signal
[1] = read-out: ABC Transporter (ABCB11), ABCB11 (gene 8647); test: LTEA_HepaRG_ABCB11: Life Technologies and Expression Analysis (LTEA) Assay for ABC Transporter (ABCB11) using HepaRG (AID 2283463)
Outline: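 Differentiated human HepaRG cells were exposed for 48 h in serum-free induction medium to eight half-log concentrations up to 100 uM in 0.5% DMSO. ABCB11 mRNA was quantified by qRT-PCR, normalized to ACTB, GAPDH and POLR2A, and fitted bidirectionally versus DMSO.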

[2] = read-out: ABC Transporter (ABCC2), ABCC2 (gene 1244); test: LTEA_HepaRG_ABCC2: Life Technologies and Expression Analysis (LTEA) Assay for ABC Transporter (ABCC2) using HepaRG (AID 2283464)
Outline: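 HepaRG cells were plated 48 h, switched to serum-free induction medium, then exposed in duplicate for 48 h to 8 concentrations (top 100 uM, half-log steps, 0.5% DMSO). ABCC2 mRNA was measured by qRT-PCR normalized to ACTB/GAPDH/POLR2A; bidirectional fitting versus DMSO.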

[3] = read-out: Broad substrate specificity ATP-binding cassette transporter ABCG2 (Homo sapiens) (UniProt Q9UNQ0); test: LTEA_HepaRG_ABCG2: Life Technologies and Expression Analysis (LTEA) Assay for ABC Transporter (ABCG2) using HepaRG (AID 2283465)
Outline: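 Differentiated HepaRG cells in serum-free induction medium were exposed for 48 h, in duplicate, to eight half-log concentrations up to 100 uM in 0.5% DMSO. ABCG2 mRNA was measured by TaqMan qRT-PCR, normalized to ACTB, GAPDH and POLR2A, and fitted bidirectionally versus DMSO.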

[4] = read-out: ATP-citrate lyase (ACLY), ACLY (gene 47); test: LTEA_HepaRG_ACLY: Life Technologies and Expression Analysis (LTEA) Assay for ATP-citrate lyase (ACLY) using HepaRG (AID 2283466)
Outline: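 Differentiated human HepaRG cells in serum-free induction medium exposed 48 h, in duplicate, to eight half-log concentrations from 100 uM top in 0.5% DMSO; ACLY mRNA measured by qRT-PCR, normalized to ACTB, GAPDH, POLR2A, fitted bidirectionally versus DMSO.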

[5] = read-out: Peroxisomal acyl-coenzyme A oxidase 1 (ACOX1) gene, ACOX1 (gene 51); test: LTEA_HepaRG_ACOX1: Life Technologies and Expression Analysis (LTEA) Assay for Peroxisomal acyl-coenzyme A oxidase 1 (ACOX1) gene using HepaRG (AID 2283467)
Outline: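 Differentiated human HepaRG cells were exposed in duplicate for 48 h in serum-free induction medium to eight half-log concentrations up to 100 uM in 0.5% DMSO. ACOX1 mRNA was then quantified by TaqMan qRT-PCR, normalized to ACTB, GAPDH and POLR2A.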

[6] = read-out: Alkaline Phosphatase, Placental (ALPP) gene, ALPP (gene 250); test: LTEA_HepaRG_ALPP: Life Technologies and Expression Analysis (LTEA) Assay for Alkaline Phosphatase, Placental (ALPP) gene using HepaRG (AID 2283468)
Outline: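 Differentiated human HepaRG cells were plated and cultured 48 h, then exposed in duplicate for 48 h in serum-free induction medium to eight half-log concentrations from 100 uM in 0.5% DMSO. ALPP mRNA was measured by TaqMan qRT-PCR, normalized to ACTB, GAPDH, POLR2A.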

[7] = read-out: Bcl-2 (BAD) gene, BAD (gene 572); test: LTEA_HepaRG_BAD: Life Technologies and Expression Analysis (LTEA) Assay for Bcl-2 (BAD) gene using HepaRG (AID 2283469)
Outline: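 Differentiated human HepaRG cells in serum-free induction medium were exposed in duplicate for 48 h to eight concentrations (top 100 uM, half-log steps, 0.5% DMSO). BAD mRNA was quantified by qRT-PCR normalised to ACTB, GAPDH and POLR2A, with bidirectional fitting versus DMSO.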

[8] = read-out: Bcl-2 (BAX) gene, BAX (gene 581); test: LTEA_HepaRG_BAX: Life Technologies and Expression Analysis (LTEA) Assay for Bcl-2 (BAX) gene using HepaRG (AID 2283470)
Outline: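 Concentration-response endpoint fitted in both directions relative to 0.5% DMSO vehicle. Human HepaRG cultures receive test chemicals for 48 h at up to 100 uM; BAX mRNA is quantified by qRT-PCR against housekeeping genes.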

[9] = read-out: adenosine kinase (ADK) gene, ADK (gene 132); test: LTEA_HepaRG_ADK: Life Technologies and Expression Analysis (LTEA) Assay for adenosine kinase (ADK) gene using HepaRG (AID 2283471)
Outline: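 ADK expression quantified by qRT-PCR, normalised to three housekeeping genes, after 48 h exposure of HepaRG cells to eight concentrations (top 100 uM, half-log steps, duplicate, 0.5% DMSO). Up- or down-regulation fitted relative to vehicle.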

[10] = read-out: Alpha-fetoprotein (AFP) gene, AFP (gene 174); test: LTEA_HepaRG_AFP: Life Technologies and Expression Analysis (LTEA) Assay for Alpha-fetoprotein (AFP) gene using HepaRG (AID 2283472)
Outline: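 After a 48 h plating period, cells are moved to serum-free induction medium and dosed in duplicate (100 uM maximum, half-log dilutions, 0.5% DMSO) for another 48 h. Total RNA goes to TaqMan qRT-PCR; AFP signal is housekeeping-normalized.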

Measured: AC50

Chain of Broad substrate specificity ATP-binding cassette transporter ABCG2 (Homo sapiens) (Q9UNQ0 whole entry, looked up): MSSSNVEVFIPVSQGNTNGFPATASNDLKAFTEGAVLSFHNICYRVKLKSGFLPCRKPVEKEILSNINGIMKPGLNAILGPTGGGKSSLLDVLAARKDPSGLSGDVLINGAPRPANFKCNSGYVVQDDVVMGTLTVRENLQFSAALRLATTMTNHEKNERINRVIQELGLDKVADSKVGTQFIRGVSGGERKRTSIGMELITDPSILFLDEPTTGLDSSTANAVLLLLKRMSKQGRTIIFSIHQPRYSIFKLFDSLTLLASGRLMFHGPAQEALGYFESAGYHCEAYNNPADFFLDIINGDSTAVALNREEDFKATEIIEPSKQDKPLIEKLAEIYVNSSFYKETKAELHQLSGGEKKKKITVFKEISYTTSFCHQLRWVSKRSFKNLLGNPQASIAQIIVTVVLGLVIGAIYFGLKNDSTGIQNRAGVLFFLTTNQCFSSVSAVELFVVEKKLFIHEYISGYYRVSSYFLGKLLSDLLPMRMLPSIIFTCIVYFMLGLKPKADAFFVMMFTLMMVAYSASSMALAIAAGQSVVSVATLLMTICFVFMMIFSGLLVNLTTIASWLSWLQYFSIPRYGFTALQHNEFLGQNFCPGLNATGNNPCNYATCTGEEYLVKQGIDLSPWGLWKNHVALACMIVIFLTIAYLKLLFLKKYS

CCCCN1C(=O)[C@@H]([C@H](O)C2CCCCC2)NC(=O)C12CCN(Cc1ccc(Oc3ccc(C(=O)O)cc3)cc1)CC2
inactive: [8]
active: [1] 0.849 µM | [2] 2.88 µM | [3] 1.54 µM | [4] 0.672 µM | [5] 2.79 µM | [6] 7.87 µM | [7] 3.81 µM | [9] 1.01 µM

CCCCCCCCN(C)C
inactive: all assays above

OCCNCCO
active: [1] 60.5 µM | [6] 50 µM
not listed: [10]
inactive: all other assays above

COc1cc2c(c(OC)c1OC)-c1ccc(OC)c(=O)cc1[C@@H](NC(C)=O)CC2
inactive: [3] | [4] | [7]
active: [1] 0.0634 µM | [2] 0.133 µM | [5] 0.0989 µM | [6] 0.221 µM | [8] 0.0559 µM | [9] 0.0644 µM

O=C(O)c1ccc2c(c1)nc(C(=O)NC1CCN(C3CC3)CC1)n2Cc1cc(-c2ccc(Cl)s2)on1
inactive: all assays above

OC(CCl)CCl
not listed: [10]
inactive: all other assays above

Cc1nccn1-c1ccc(Sc2cccc(C3(C(N)=O)CCOCC3)c2)cc1
inactive: [4] | [7] | [8]
active: [1] 9.74 µM | [2] 19.9 µM | [3] 31.2 µM | [5] 12.2 µM | [6] 5.09 µM | [9] 13.1 µM | [10] 13.4 µM

CC(C)CCCCCCOC(=O)C1CCCCC1C(=O)OCCCCCCC(C)C (stereo unspecified)
active: [6] 0.00316 µM | [9] 0.00316 µM
not listed: [5] | [10]
inactive: all other assays above

CCCCC(CC)C(=O)OCCOCCOCCOC(=O)C(CC)CCCC (stereo unspecified)
inactive: all assays above

CC(=O)c1ccccc1
inactive: all assays above

CNC(C)=O
not listed: [10]
inactive: all other assays above

O=S1(=O)CCCO1
inactive: all assays above

OCc1ccccc1
inactive: all assays above

OC[C@H]1O[C@@H]2O[C@H]3[C@H](O)[C@@H](O)[C@@H](O[C@H]4[C@H](O)[C@@H](O)[C@@H](O[C@H]5[C@H](O)[C@@H](O)[C@@H](O[C@H]6[C@H](O)[C@@H](O)[C@@H](O[C@H]7[C@H](O)[C@@H](O)[C@@H](O[C@H]1[C@H](O)[C@H]2O)O[C@@H]7CO)O[C@@H]6CO)O[C@@H]5CO)O[C@@H]4CO)O[C@@H]3CO
not listed: [10]
inactive: all other assays above

NC(=O)NN=Cc1ccc([N+](=O)[O-])o1
active: [2] 50 µM | [6] 0.468 µM | [7] 0.381 µM
not listed: [10]
inactive: all other assays above

O=S(=O)(O)c1ccc(N=Nc2c(O)ccc3cc(S(=O)(=O)O)ccc23)cc1
not listed: [10]
inactive: all other assays above

O=C(O)c1cccc(C[C@@H]2COc3ccc(OCc4nc5cc(F)ccc5s4)cc3[C@@H]2O)c1
active: [1] 79.3 µM | [6] 80 µM
not listed: [10]
inactive: all other assays above

Cn1c(=O)c2[nH]cnc2n(C)c1=O
not listed: [10]
inactive: all other assays above

CCCCOC(=O)c1ccccc1
not listed: [10]
inactive: all other assays above

COS(C)(=O)=O
inactive: all assays above

CCCCCCCCCCCCCCCCOS(=O)(=O)O
active: [1] 41.1 µM
not listed: [10]
inactive: all other assays above

NC(=O)N1c2ccccc2C=Cc2ccccc21
active: [2] 37.8 µM
not listed: [10]
inactive: all other assays above

CC(C)CC(C)O (stereo unspecified)
not listed: [5] | [10]
inactive: all other assays above

OCC(CO)(CO)CO
not listed: [10]
inactive: all other assays above

CC(C)c1nnc2ccc(-c3ocnc3-c3cc(F)ccc3F)cn12
active: [1] 81 µM | [3] 0.384 µM | [6] 39.6 µM
not listed: [10]
inactive: all other assays above

CCCOc1ccc(S(=O)(=O)N2CCN(CC)CC2)cc1-c1nc2c(CC)n(Cc3ccccn3)nc2c(=O)[nH]1
active: [1] 27.7 µM | [2] 5.49 µM | [4] 80.2 µM | [6] 50 µM
not listed: [10]
inactive: all other assays above

O=C(O)[C@H](O)[C@@H](O)C(=O)O
inactive: all assays above

c1ccc2c(c1)-c1cccc3c1c-2cc1ccccc13
active: [1] 15.1 µM | [2] 13.8 µM | [4] 3.88 µM | [9] 12.3 µM
inactive: [3] | [6] | [7] | [8]

C=CN1CCCC1=O
not listed: [10]
inactive: all other assays above

CCc1cccc(CC)c1N
not listed: [5] | [10]
inactive: all other assays above

OCCOCCOCCO
not listed: [5] | [10]
inactive: all other assays above

CC1(C)C(=O)N(Cl)C(=O)N1Cl
not listed: [10]
inactive: all other assays above

CCCC(CCC)C(=O)O
not listed: [10]
inactive: all other assays above
